# SRC3 inh: inhibitors of human steroid receptor coactivator 3 (SRC3); HEK293 GAL4-SRC3 luciferase reporter, luminescence; inhibition, % at 3.6 µM; hit rate 0.17% among 360,000; AID 588352;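 active = inhibition above a per-campaign cutoff, the mean of all compounds plus 3 SD, cut at about 60% in these data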;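 note: 0% = DMSO-treated cells and 100% = gossypol-treated cells at 36 µM; higher means less SRC3-driven luciferase light from the GAL4 reporter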
# Target sequence (Q9Y6Q9 whole entry, looked up, the tested form may be a part): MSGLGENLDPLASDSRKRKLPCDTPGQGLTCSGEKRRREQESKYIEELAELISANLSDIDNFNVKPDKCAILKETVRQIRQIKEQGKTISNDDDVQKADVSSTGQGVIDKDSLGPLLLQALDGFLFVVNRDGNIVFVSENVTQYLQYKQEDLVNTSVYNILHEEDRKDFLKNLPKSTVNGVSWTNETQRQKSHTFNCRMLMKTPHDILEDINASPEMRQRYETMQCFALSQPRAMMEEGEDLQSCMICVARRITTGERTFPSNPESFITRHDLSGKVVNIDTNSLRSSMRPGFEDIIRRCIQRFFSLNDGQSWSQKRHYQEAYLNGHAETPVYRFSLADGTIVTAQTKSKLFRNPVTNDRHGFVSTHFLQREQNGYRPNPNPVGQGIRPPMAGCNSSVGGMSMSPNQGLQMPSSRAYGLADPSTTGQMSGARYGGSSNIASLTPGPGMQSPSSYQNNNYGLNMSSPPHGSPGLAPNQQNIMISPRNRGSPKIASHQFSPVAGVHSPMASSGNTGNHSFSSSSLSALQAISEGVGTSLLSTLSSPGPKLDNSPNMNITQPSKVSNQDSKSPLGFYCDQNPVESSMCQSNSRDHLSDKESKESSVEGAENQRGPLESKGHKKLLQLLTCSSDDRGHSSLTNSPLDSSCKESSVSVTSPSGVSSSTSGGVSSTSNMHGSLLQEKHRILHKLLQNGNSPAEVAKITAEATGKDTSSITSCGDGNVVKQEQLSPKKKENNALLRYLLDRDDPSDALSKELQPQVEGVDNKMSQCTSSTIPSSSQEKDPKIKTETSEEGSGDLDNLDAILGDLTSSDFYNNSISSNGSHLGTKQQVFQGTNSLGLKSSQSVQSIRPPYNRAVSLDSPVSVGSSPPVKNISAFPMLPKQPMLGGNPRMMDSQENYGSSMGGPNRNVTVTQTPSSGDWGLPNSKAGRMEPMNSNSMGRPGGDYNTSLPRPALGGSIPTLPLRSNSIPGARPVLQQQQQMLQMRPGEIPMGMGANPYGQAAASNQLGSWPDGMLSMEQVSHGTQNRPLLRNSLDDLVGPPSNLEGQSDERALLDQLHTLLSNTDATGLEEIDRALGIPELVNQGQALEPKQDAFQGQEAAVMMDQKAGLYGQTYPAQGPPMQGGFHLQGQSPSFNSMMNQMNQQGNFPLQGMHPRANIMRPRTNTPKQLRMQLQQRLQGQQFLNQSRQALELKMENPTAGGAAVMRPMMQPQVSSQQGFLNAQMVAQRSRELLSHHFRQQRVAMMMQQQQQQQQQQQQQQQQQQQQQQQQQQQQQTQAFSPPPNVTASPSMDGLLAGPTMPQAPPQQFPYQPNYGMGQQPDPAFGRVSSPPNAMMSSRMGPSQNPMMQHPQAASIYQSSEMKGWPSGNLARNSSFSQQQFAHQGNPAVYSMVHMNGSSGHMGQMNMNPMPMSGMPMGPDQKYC
# SRC1 inh: human NCOA1 inhibition; Q15788; HEK293 GAL4-SRC1 luciferase reporter, luminescence; inhibition, % at 3.6 µM; hit rate 0.12% among 360,000; AID 588354;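 active = inhibition above the campaign mean plus 3 SD, with each screening campaign given its own cutoff, cut at about 60% in these data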;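 note: 0% = DMSO treated cells and 100% = gossypol at 36 µM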
# NCOA2 inhibitor: inhibits human steroid receptor coactivator 2; Q15596; HEK293 GAL4-SRC2 luciferase reporter, luminescence; inhibition, % at 9 µM; hit rate 0.17% among 370,000;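 active = inhibition above the mean inhibition of all tested compounds plus 3 SD, set per campaign, cut at about 52% in these data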;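 note: 0% = DMSO treated cells and 100% = cells given Gossypol at 36 µM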
# Shn3 inh set2: Schnurri-3 reporter inhibition in Clone20 osteoblasts; Clone20 osteoblast Shn3 3'UTR firefly luciferase, 24 h; inhibition, % at 12.5 µM; hit rate 0.52% among 360,000; AID 588674;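 active = mean inhibition of at least 75% with every replicate also reaching 75%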;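 note: 0% = median of neutral control wells and 100% = pilot-screen positive control compound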
# Gli-Sufu antag: blocks Gli-Sufu signaling in a luciferase reporter; inhibition, % at 5 µM; AID 588413; Sufu-KO-LIGHT fibroblasts, Gli luciferase reporter luminescence; hit rate 0.74% among 340,000;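 active = inhibition above about 55%, limit read from the data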;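 note: 0% = DMSO-treated cells and 100% = wells with medium but no cells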
# NR5A2 inv ag: NR5A2 inverse agonism in reporter assay; HEK293T StAR-luciferase reporter, LRH-1 transfected, 24 h; inhibition, % at 3.6 µM; hit rate 0.13% among 360,000; AID 602396; O00482;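 active = inhibition above the mean inhibition of all tested compounds plus 3 SD, cut at about 73% in these data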;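 note: 0% = DMSO wells and 100% = reporter-only cells lacking LRH-1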
# * marks the source's active call; other numbers are inactive results; . = not tested or not shown. Rows were chosen to be rich in hits. Some 1.1% of all compounds tested hit in one or more screens of this group.
SMILES,SRC3 inh,SRC1 inh,NCOA2 inhibitor,Shn3 inh set2,Gli-Sufu antag,NR5A2 inv ag
COc1ccccc1C(CCNCc1ccc(N(C)C)cc1)c1ccc(OC(C)C)cc1 (stereo unspecified),-4.4,5.0,-9.4,93.0*,-28.5,-0.7
O=C(C=C(O)c1ccc(Cl)cc1)C(=O)NNC(=O)C(O)(c1ccccc1)c1ccccc1,-12.0,-26.3,-7.2,97.6*,4.4,-14.0
COc1ccc(OC)c(CN2CCCCCC2)c1,-22.6,3.5,0.2,3.0,6.3,-9.8
Cc1ccc(-c2nc(C3CCCN(S(=O)(=O)c4ccc(Cl)s4)C3)no2)cc1 (stereo unspecified),.,.,0.2,.,.,.
CCCCCCNC(=O)O[C@H]1Cn2c(=O)ccc(=O)n2[C@@H]2CN(S(=O)(=O)c3ccc(C)cc3)C[C@]12O,4.9,15.9,14.2,91.0*,.,22.9
CN(C)c1ccc(CNc2ncnc3sccc23)cc1,12.4,24.9,18.6,80.4,62.7*,46.8
O=C(/C=C/c1cccnc1)/C=C/c1cccnc1,-11.9,-51.3,52.2*,94.4*,7.2,36.6
COC(=O)c1cccc(OCC(C)CN2CCC(C(O)(c3ccccc3)c3ccccc3)CC2)c1 (stereo unspecified),.,.,-0.8,.,.,.
COc1ccccc1C(CCNCc1ccccc1)c1ccc(OC(C)C)cc1 (stereo unspecified),1.7,11.6,-44.2,42.9,32.2,27.1
O=C(NCCc1c[nH]c2ccccc12)OCc1cn(Cc2cccc(F)c2)nn1,.,.,-13.7,.,.,.
C=C1C(=O)[C@@]23[C@H](O)C[C@@H]4C(C)(C)CC[C@H](O)[C@@]4(C)[C@@H]2CC[C@@H]1[C@H]3O,34.5,43.8,60.1*,98.0*,79.6*,37.9
O=C(OCn1ncc(Br)c(Br)c1=O)c1ccc(F)cc1,-43.9,-123.7,.,98.0*,-1.1,-33.6
COc1cc(/C=N/O)ccc1OCc1ccc(Cl)cc1,.,.,-38.6,.,.,.
CCN(Cc1cnn(C)c1)C(=O)c1cc(COc2ccc(F)cc2F)on1,-24.2,-28.8,-25.5,-20.7,-9.0,-19.7
CCOc1ccc(-c2cc(CCCC(=O)NCCCOC)no2)cc1,4.1,3.1,69.2*,13.7,9.9,14.6
O=C(c1cc(F)ccc1F)N1CCC(Oc2cccnc2)CC1,.,.,-19.1,.,.,.
O=C(c1cc(Cl)cc(Cl)c1)N1CC[C@H]2[C@H](CCCN2Cc2ccc(F)cc2)C1,.,.,9.0,.,.,.
COc1cc(NS(C)(=O)=O)ccc1Nc1c2ccccc2nc2ccccc12,64.1*,61.8*,-23.1,91.7*,73.8*,46.0
O=C(CSc1nc2ncc(Cl)cc2[nH]1)N1CCOCC1,-21.1,-18.7,-1.4,85.8*,-1.5,20.9
O=C(Nc1nc(-c2ccccn2)cs1)c1cccc(-n2cnnn2)c1,22.2,28.8,18.3,97.6*,21.7,28.9
CCOc1ccc(-n2c(SCC(=O)Nc3ccccc3-c3ccccc3)nnc2-c2cccs2)cc1,.,.,8.8,.,.,.
O=C(CN1CCCc2ccccc21)NCc1ccccc1F,.,.,-1.3,.,.,.
CNC(=O)OCc1nc(SSC(C)(C)C)n(C)c1COC(=O)NC,-77.2,-93.8,-279.1,96.3*,41.9,-9.4
C=CC[C@H](CC(=O)N(CCO)Cc1ccccc1)C(=O)NC[C@H](OC(=O)[C@@H](CC=C)Cc1ccc(F)cc1)c1ccccc1,20.5,-19.7,-0.1,88.6*,5.0,-3.6
COc1cccc(NC(=O)Nc2c(-c3ccc(F)cc3)nc3ncccn23)c1,.,.,-7.2,.,.,.
SMILES,SRC3 inh,SRC1 inh,NCOA2 inhibitor,Shn3 inh set2,Gli-Sufu antag,NR5A2 inv ag
Cc1ccc(CS(=O)(=O)c2ncc(Cl)c(C(=O)Nc3nnc(C(C)C)s3)n2)cc1,7.6,-80.1,45.2,94.9*,31.8,29.2
Cc1ccc(C(=O)N2CCOCC2)cc1[N+](=O)[O-],-14.6,-5.4,-25.6,-15.5,-1.9,7.5
CNc1nc(SCC(=O)Nc2ccc(Cl)c(Cl)c2)nc(N2CCOCC2)n1,15.2,-14.8,9.0,18.0,18.6,5.0
Cc1ccccc1N=Cc1c(O)n(-c2nccs2)c(=O)c2ccccc12,-18.1,5.9,-1.4,-21.1,-0.4,34.5
CCCCCCCN1C(Nc2ccccc2)=NC[C@@H]1Cc1ccccc1,-2.9,-1.2,9.7,86.5*,7.3,25.0
COc1cc(NS(=O)(=O)c2ccc(C)cc2)c2ncccc2c1,-38.5,-59.5,-69.9,94.9*,87.6*,22.3
COCCOC(=O)c1c(C)oc2ccc(O)c(CN3CCC(C)CC3)c12 (tested in a mixture with another compound),-12.7,-17.8,8.5,92.9*,10.2,4.8

# Assay outcomes (PubChem BioAssay)
